Source: PubChem BioAssay
In the library only some 6.1% were active in any assay of this set; here they are far more common.
ERK AVP block – qHTS Assay for Inhibitors of the ERK Signaling Pathway using a Homogeneous Screening Assay | HEK293-V1b, vasopressin-stimulated pERK AlphaScreen | Potency, µM (series often up to 57.5 µM), hits mostly inhibitors | 0.99% of 72,000 active | AID 995, 2007; further: nearly all actives have a fitted effect of over 55% in size
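HEK293 cells stably expressing V1b receptor, seeded overnight in 1% FBS, were treated with compounds for 30 min at 37C, then stimulated 5 min with 25 nM vasopressin; phospho-ERK read by AlphaScreen SureFire after lysis.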
Bst PK mod – Pyruvate Kinase. purified pyruvate kinase, luminescence ATP production; ribose 5-phosphate activator present at AC10. Potency, µM. 1.2% of 51,000 active. AID 361, 2006; in the data active means potency below about 11 µM; inconclusive means mostly about 12 µM to 25 µM;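 the screen sought inhibitors and activators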
HEK293 cAMP cs – qHTS Assay for Agonists of the Thyroid Stimulating Hormone Receptor: Activators of Intracellular cAMP Concentrations in Parental HEK 293; parental HEK293 CNG cAMP sensor, membrane potential fluorescence; Potency, µM (top dose mostly 57.1 µM), usual class: activators; 2.5% of 73,000 active; further: nearly all actives have a fitted effect of over 55% in size
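Counterscreen for endogenous-receptor signalling: CNG-channel HEK 293 cells report cAMP rise by membrane depolarization. After 60 min dye equilibration with 100 uM RO 20-1724, compounds incubated 30 min before bottom-read fluorescence at 590 nm.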
GBA activity – Glucocerebrosidase | Lysosomal acid glucosylceramidase (Homo sapiens), P04062 | purified enzyme, resorufin glucoside fluorescence (screen aimed at inhibitors), 20 min | Potency, µM | 1.1% of 48,000 active; in the data active means potency below about 15 µM; inconclusive means mostly about 16 µM to 33 µM;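 further: the screen sought inhibitors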
Target sequence (P04062 whole entry, looked up): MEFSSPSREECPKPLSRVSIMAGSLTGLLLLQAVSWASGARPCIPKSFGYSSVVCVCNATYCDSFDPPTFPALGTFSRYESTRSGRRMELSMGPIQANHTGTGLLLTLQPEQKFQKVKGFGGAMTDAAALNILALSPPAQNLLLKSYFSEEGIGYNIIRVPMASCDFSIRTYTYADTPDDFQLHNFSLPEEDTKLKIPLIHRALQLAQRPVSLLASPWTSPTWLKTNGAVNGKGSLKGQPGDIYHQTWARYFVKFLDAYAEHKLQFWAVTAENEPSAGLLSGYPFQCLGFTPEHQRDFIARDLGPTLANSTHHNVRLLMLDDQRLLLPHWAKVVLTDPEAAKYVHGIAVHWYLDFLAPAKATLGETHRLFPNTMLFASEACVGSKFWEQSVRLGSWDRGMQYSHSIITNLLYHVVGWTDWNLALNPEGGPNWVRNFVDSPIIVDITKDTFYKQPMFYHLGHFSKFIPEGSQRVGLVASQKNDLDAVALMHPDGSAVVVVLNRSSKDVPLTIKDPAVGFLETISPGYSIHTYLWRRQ
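Normal human glucocerebrosidase (0.2 nM final) was assayed with resorufin β-D-glucopyranoside (30 uM final) in 50mM citric acid/KH2PO4, 10mM sodium taurocholate, 0.01% tween-20, pH 5.9. Compounds were titrated; fluorescence (Ex 548, Em 600) read after 20 min at RT.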
TSHR ag – qHTS Assay for Agonists of the Thyroid Stimulating Hormone Receptor | HEK293-CNG-TSHR cells (CNG channel as cAMP sensor), membrane potential dye, cAMP | Potency, µM (highest dose often 57.1 µM), most hits filed as activators | 0.48% of 73,000 active | AID 926, 2007; active means well fitted activation curve with a large enough effect in the main read-out, with a control signal flat, not every such curve was filed as active; inconclusive means small, poorly fitted or top-dose-only effect, or a change in a side signal; inactive means no such curve, though single readings can be large or run the other way; reference of the percent scale not stated here;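 further: the control signal comes from parental cells without the receptor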
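HEK 293 cells stably expressing TSHR and a cAMP-gated CNG channel; parental CNG-only cells as counterscreen. Cells preloaded 60 min with membrane potential dye plus 100 uM RO 20-1724, then compound 30 min; fluorescence read at 590 nm.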
Luciferase inh – qHTS Assay for Inhibitors of Firefly Luciferase; Luciferin 4-monooxygenase (Photinus pyralis), P08659; purified firefly luciferase, luminescence, 8 min; Potency, µM (doses to about 57.1 µM), most hits filed as inhibitors; 2.2% of 72,000 active; further: nearly all actives have a fitted effect of over 40% in size
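qHTS concentration-response profiling: light output of P. pyralis luciferase with luciferin and 10 uM ATP, imidazole buffer pH 7.2. Read by luminescence after 8-min room-temperature incubation.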
Hits are given with their value; n = inactive; u = inconclusive; x = no result given; [ ] = dose if it differs, or a comment. Unless noted, the call rests on the fitted dose curve; in most records, active means well fitted curve in the direction sought with a large enough effect; inconclusive means small, poorly fitted or top-dose-only effect, or another doubt; inactive means no such curve, though single readings can be large; an effect the other way counts as inactive or inconclusive.

SMILES	ERK AVP block	Bst PK mod	HEK293 cAMP cs	GBA activity	TSHR ag	Luciferase inh
CC(=O)OC[C@@H]1O[C@H](C/C=N\O[C@@H](C)c2cc(-c3c(C)cc(C)cc3C)no2)C=C[C@@H]1OC(C)=O	n[11.5 µM]	x	n[11.4 µM]	x	n[11.4 µM]	n[11.4 µM]
CCOc1ccccc1Nc1ccc(N)cc1S(=O)(=O)O	n[11.5 µM]	x	n[11.4 µM]	x	n[11.4 µM]	n[11.4 µM]
CC12CC3OS(=O)OC3CC3C4C(C(OCc5ccccc5)C31)C42 (stereo not given)	n[11.5 µM]	x	n[11.4 µM]	x	n[11.4 µM]	x
Cc1cc(NCCOCCO)n2ncc(-c3ccc(Cl)cc3)c2n1	n	6.7	n	n	u	6.3µM
CC(C)CNS(=O)(=O)c1ccc(CCC(=O)N2CCN(Cc3ccc4c(c3)OCO4)CC2)cc1	n	2.8	n	n	n	n
c1nc(N2CCC3(CC2)OCCO3)c2c3c(sc2n1)CCCC3	31.6µM	x	u	n	u	n
CC(C)[C@@H](CC(=O)N[C@@H]1CCCC[C@H]1C(=O)N[C@H](CC(=O)N[C@@H](CCC(=O)O)CC(=O)O)Cc1c[nH]c2ccccc12)NC(=O)C[C@H](CO)NC(=O)[C@@H]1CNCC[C@H]1N	x	x	n	x	x	x
COc1cccc(-c2nnc(SCC(=O)OC(C)C)n2N)c1	n	u	n	n	13µM	n
CCNc1ncc2nc(-c3ccccc3)c(=O)n(Cc3cccc(OC)c3)c2n1	n	x	n	x	x	n[11.4 µM]
COc1ccccc1CCn1c(=O)c(-c2ccccc2)nc2cncnc21	n	x	3.98µM	x	u	n[11.4 µM]
NC[C@@H]1O[C@H](O[C@@H]2[C@H](O[C@@H]3O[C@H](CO)[C@@H](O)[C@@H]3O)[C@@H](O)[C@@H](N)C[C@H]2N)[C@@H](N)[C@H](O)[C@@H]1O	n	x	n	x	n	n
COc1ccc(C2C(C(=O)Nc3cc(C)on3)c3ccccc3C(=O)N2C)cc1 (stereo not given)	n	n	u	n	u	n
CCOC(=O)c1c(C)oc2ccc(NS(=O)(=O)c3ccc4c5c(cccc35)C(=O)N4)cc12	u	n	n	n	25µM	n
COC(=O)c1ccc(C(NC(=O)OCc2ccccc2)/C(F)=C/[C@@H](C)C(=O)Nc2ccc(OC)cc2)cc1 (stereo not given in full)	n	x	n	x	n	x
CC(C)[C@@H](CC(=O)N[C@@H]1CCCC[C@H]1C(=O)N[C@H](CC(=O)N[C@@H](CCC(=O)O)CC(=O)O)Cc1ccccc1)NC(=O)C[C@H](CO)NC(=O)[C@@H]1CNCC[C@H]1N	x	x	n	x	n	x
CCOC(=O)C1CCN(CC(=O)Nc2c(C(=O)OC)[nH]c3ccc(Cl)cc23)CC1	25µM	n	u	n	u	n
NC(=O)c1cc2ccc(O)cc2oc1=Nc1ccccc1	7.9µM	u	n	n	n	u
Cn1c(=O)c2c(nc(NCc3ccco3)n2Cc2ccc(Cl)cc2Cl)n(C)c1=O	x	n	x	x	x	n
CC(=O)N1[C@H](Cc2ccccc2)C=C[C@]1(C)C(=O)NCc1cc(F)cc(C(F)(F)F)c1	n	x	u	x	u	x
c1ccc(Nc2nc(-c3ccc4c(c3)OCO4)nc3ccccc23)cc1	15.8µM	x	n	x	x	n[2.29 µM]
O=C(Nc1cccc(C(F)(F)F)c1)C1CCCN1S(=O)(=O)c1cccc2cccnc12 (stereo not given)	n	8.3	u	n	u	n
C=CCn1cnc2c(c1=O)c1nc3ccccc3nc1n2/N=C/c1cccc(OC)c1OC	n	u	n	6.6	n	n
N[C@@H](Cc1c[nH]c2ccc([N+](=O)[O-])cc12)C(=O)O	n[11.5 µM]	x	n[11.4 µM]	x	n[11.4 µM]	n[11.4 µM]
COc1cc(C2N(c3ccccc3)CCN2c2ccccc2)ccc1OC(C)=O	n	x	n	x	3.2µM	n
CCOC(=O)C1CCN(c2nc3ccccc3nc2C(C#N)C(=O)OCCOC)CC1 (stereo not given)	x	2.3	x	x	x	n
SMILES	ERK AVP block	Bst PK mod	HEK293 cAMP cs	GBA activity	TSHR ag	Luciferase inh
COC(=O)NC(/C(C(=O)OC)=C(\C)NCc1ccccc1)c1cccc(F)c1 (stereo not given)	n[11.5 µM]	x	n[11.4 µM]	x	n[11.4 µM]	x
O=C(Nc1ccc(-c2noc(CCc3ccccc3)n2)cc1)c1ccco1	n	u	n	n	n	10µM
Cc1nc(CC(=O)Nc2nc(C(C)(C)C)cs2)cs1	n	n	n	n	n	n
C=C1C2CC[C@@]3(C)C(c4ccoc4)OC(=O)C[C@@]13OC1CC(=O)C(C)(C)C(C(O)C(=O)OC)[C@]12C (stereo not given in full)	n	x	x	x	x	x
Cc1cc(NC(=O)c2ccc(N(C)S(=O)(=O)c3ccccc3)cc2)no1	n	n	u	15	u	n
c1ccc(N(c2ccccc2)c2nc(-n3ccnc3)nc(-n3ccnc3)n2)cc1	n	n	25.1µM	n	u	n
O=c1c2ccccc2oc2cc(O)c([C@@H]3COC[C@@H](CO)[C@@H](O)[C@@H](O)[C@H]3O)c(O)c12	x	x	n	x	n	n[11.4 µM]
O=C(/C=N/O)NCCCCNC(=O)/C=N/O	n[11.5 µM]	x	n[11.4 µM]	x	n[11.4 µM]	x
Nc1ncnc2c1ncn2C1OC(COP(=O)(O)O)C(O)C1O (stereo not given)	n	x	x	x	x	x
O=C1[C@H]2[C@H]3[C@H](O)[C@H](O)C/C(=N/OC[C@@H](O)COCc4ccco4)[C@@H]3CC[C@@H]2C(=O)N1c1cccc(Oc2ccccc2)c1	n[11.5 µM]	x	n[11.4 µM]	x	x	n[11.4 µM]
CC(C)CC(c1nnnn1C(C)(C)C)N1CCN(C2CCCC2)CC1 (stereo not given)	n	n	13µM	n	u	n
COc1ccc(CNc2ccnc(-c3ccc(C(=O)N(C)C)cc3)n2)c(OC)c1	n	x	0.79µM	x	u	n[2.29 µM]
Cc1nc(N2CCOCC2)c2nc(-c3ccccc3)n(CCN3CCCC3)c2n1	n	x	u	x	u	x
Cc1ccc(-c2nc3cc(NC(=O)C(C)C)ccc3o2)cc1	n	x	u	x	u	5µM
COc1ccc(N(CC(=O)NC2CCCC2)C(=O)Cn2nnc(-c3ccc(F)cc3)n2)cc1OC	n	n	n	8.6	n	n
O=C(CN(CCN1CCOCC1)C(=O)Cn1nnc(-c2ccc(F)cc2)n1)NC1CCCCC1	n	n	n	x	n	n
C=CCn1c(/N=C/c2ccc(N(C)C)cc2)nc2ccccc21	n	1.4	n	n	n	4µM
CC(=O)N1CCN(c2ccc(Oc3nc(-c4ccccc4)nc4ccccc34)cc2)CC1	n	n	n	n	25µM	n
COc1ccc(NC(=O)C2CCN(S(=O)(=O)c3cccc4cccnc34)CC2)cc1OC	u	x	n	x	n	n
O=c1[nH]c2ccccc2n1CCCSCCCn1c(=O)[nH]c2ccccc21	31.6µM	n	n	n	x	n
COc1cccc(-c2nc(-c3ccccc3)no2)c1	n	9	n	n	n	10µM
Cc1ccc2cc(C#N)c(NCc3ccco3)nc2c1	n	n	n	12	n	n
CC12C=C(/C=C/C=C/c3ccccc3)C(C)(C1)C(/C=C/c1ccccc1)CC2=O (stereo not given)	n[11.5 µM]	x	n[11.4 µM]	x	n[11.4 µM]	x
O=C(O)[C@H]1CCCC[C@@H]1c1c2ccc(=O)c(O)c-2oc2c(O)c(O)ccc12	n[11.5 µM]	x	u	x	u	n[11.4 µM]
COc1ccc(-c2csc(N(CC3CCCO3)C(=O)c3ccco3)n2)cc1 (stereo not given)	n	x	20µM	n	u	n
